High-throughput results: PubChem BioAssay, The Scripps Research Institute Molecular Screening Center
PLC-gamma1 inh: PLC-gamma1 enzyme inhibitors, primary screen, biochemical, fluorescence, purified enzyme | 1-phosphatidylinositol 4,5-bisphosphate phosphodiesterase gamma-1 (Homo sapiens), P19174 | fluorogenic substrate | 370,000 tested, 0.84% active | inhibition, % at 12.2 µM | AID 720700, 2013
ADAM17 inh: ADAM17 inhibitors, primary screen, biochemical, QFRET. Disintegrin and metalloproteinase domain-containing protein 17 (Homo sapiens), P78536. recombinant ADAM17, EDANS/DABCYL FRET peptide cleavage. inhibition, % at 6.95 µM. 370,000 tested, 0.83% active. AID 720648, 2013;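 active = inhibition above the mean of compounds lying between control limits plus 3 SD, set per campaign, cut at about 8.5% in these data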
KLK7 zymogen act: proKLK7 zymogen activators, primary screen, biochemical, fluorescence intensity; Kallikrein-7 (Homo sapiens), P49862; purified proKLK7, EDANS-DABCYL substrate fluorescence; 100% is mature enzyme control, 0% vehicle; activation, % at 7 µM; 370,000 tested, 0.9% active;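 active = activation above the mean of all tested compounds plus 3 SD, computed per campaign excluding outliers beyond control limits, cut at about 13% in these data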
PLC-beta3 inh: human PLC-beta3 inhibitors, primary screen, biochemical, fluorescence; inhibition, % at 12.2 µM; AID 720704, 2013; Purified PLC-beta3, fluorogenic substrate; 370,000 tested, 0.18% active; in the data active = inhibition above about 11%
ADAM10 inh: human ADAM10 inhibitors, primary screen, biochemical, QFRET, HTS; Disintegrin and metalloproteinase domain-containing protein 10 (Homo sapiens), O14672; recombinant ADAM10, EDANS/DABCYL FRET peptide cleavage, 3 h; inhibition, % at 7 µM; 370,000 tested, 0.62% active; AID 720582, 2013;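 active = inhibition above a per-campaign cutoff equal to the mean of compounds falling between control-based bounds plus 3 SD, cut at about 20% in these data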
Target sequence (O14672 214-748 limits assumed): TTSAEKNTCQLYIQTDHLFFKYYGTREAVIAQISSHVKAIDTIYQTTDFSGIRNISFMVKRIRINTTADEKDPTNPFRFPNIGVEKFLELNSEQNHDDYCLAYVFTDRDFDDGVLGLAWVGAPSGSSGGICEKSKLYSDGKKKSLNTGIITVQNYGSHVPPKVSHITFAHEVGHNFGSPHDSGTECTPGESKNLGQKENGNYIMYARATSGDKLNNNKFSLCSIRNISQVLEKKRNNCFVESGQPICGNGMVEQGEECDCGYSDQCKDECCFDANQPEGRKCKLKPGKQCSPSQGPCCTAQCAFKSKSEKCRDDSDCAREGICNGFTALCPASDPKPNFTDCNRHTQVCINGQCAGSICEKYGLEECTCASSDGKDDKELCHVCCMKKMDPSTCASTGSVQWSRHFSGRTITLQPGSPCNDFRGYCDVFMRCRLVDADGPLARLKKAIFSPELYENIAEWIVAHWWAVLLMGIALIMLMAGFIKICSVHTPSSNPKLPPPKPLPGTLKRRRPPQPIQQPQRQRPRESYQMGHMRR
PLCg1 ctr: PLC-gamma1 enzyme inhibitors, counter-screen for PLC-beta3 inhibitor project, biochemical, fluorescence. shares compounds with PLC-gamma1 inh. purified PLC-gamma1, fluorogenic substrate. inhibition, % at 12.3 µM. 3,300 tested, 3.1% active. AID 743258, 2014
PLCbeta3 conf: PLC-beta3 inhibitor confirmation, biochemical, fluorescence, purified enzyme. fluorogenic substrate fluorescence. shares compounds with PLC-gamma1 inh. 3,300 tested, 1% active. inhibition, % at 12.3 µM; in the data active = inhibition above about 11%
Each line names hits and unclear results; the compound was inactive in the other large screens (follow-up assays come after a bar, where shown). Rows were chosen to be rich in hits. Some 2.9% of all compounds tested hit in one or more screens of this group. Cut-off read from the data, not from the text of the source, unless noted: active = inhibition above about 9.5%; inactive = the rest.

O=C(CSc1n[nH]c(-c2ccccc2)n1)Nc1ccccc1O	PLC-gamma1 inh 9.9 | PLCg1 ctr inactive | PLCbeta3 conf inactive
COc1ccccc1C(=O)NCC(=O)NCC1(N2CCCCC2)CCCCC1	none
CSCC[C@H](NC(=O)COc1ccc(Cl)cc1)C(=O)N1CCC2(CC1)NCCc1[nH]cnc12	PLC-gamma1 inh 11 | PLCg1 ctr inactive | PLCbeta3 conf inactive
O=C(Nc1ccc2c(c1)OCO2)c1ccc2c(c1)S(=O)(=O)c1ccccc1C2=O	none
CCCSc1nc(C)c(CC(=O)OCC)c(=O)[nH]1	PLC-gamma1 inh 9.7 | PLCg1 ctr inactive | PLCbeta3 conf inactive
Cc1csc(NC(=O)CSc2nnc(-c3ccc(Cl)cc3)n2N)n1	PLC-gamma1 inh 10 | PLCg1 ctr inactive | PLCbeta3 conf inactive
O=C(CSc1nc2ccccc2c(=O)n1-c1ccc(Cl)c(Cl)c1)Nc1ccc2c(c1)CCC2	PLC-gamma1 inh 11 | PLCg1 ctr inactive | PLCbeta3 conf inactive
CC1CCCCC1NC(=S)NC(=O)c1ccccc1Cl (stereo not drawn)	PLC-gamma1 inh 11 | PLCg1 ctr inactive | PLCbeta3 conf inactive
COc1cccc(N2CCN(C(=O)c3ccc(CS(=O)Cc4ccccc4Cl)o3)CC2)c1 (stereo not drawn)	none
COc1cc(/C=N/NC(=O)c2cccnc2)ccc1OCC(=O)Nc1c(C)cc(C)cc1C	PLC-gamma1 inh 10 | PLCg1 ctr inactive | PLCbeta3 conf inactive
O=C(c1ccco1)N1CCN(Cc2cccc3ccccc23)CC1	none
CON(C)C(=O)[C@H]1C[C@@H]2[C@H](C[C@@H](c3ccccc3)[C@H]1C)N(c1ccc(F)cc1)C(=O)N2CCCOc1ccccc1	none
Brc1ccc(/C=C/C=N/Nc2nc3ccccc3s2)cc1	none
N#CN1CCC(NS(=O)(=O)c2cccc(C(F)(F)F)c2)CC1	none (no result: KLK7 zymogen act)
COc1ccc(CN2CCCC(C(=O)N3CCCC3)C2)c(OC)c1OC (stereo not drawn)	PLC-gamma1 inh 11 | PLCg1 ctr inactive | PLCbeta3 conf inactive
O=C(NCc1ccccc1)c1cccc(COc2ccccc2Cl)c1	none
C=C1[C@@H]2CC[C@H]3[C@]4(C)[C@@H](O)CC[C@@](C)(C(=O)OC)[C@H]4C[C@H](O)[C@]3(C2)[C@H]1O	none
CCCCN(CCCC)CC(O)COc1ccccc1C(=O)Nc1ccccc1 (stereo not drawn)	PLC-beta3 inh 11 | PLCg1 ctr inactive | PLCbeta3 conf inactive
O=C(Nc1ccccc1)C1CCN(C(=O)c2ccccc2)CC1	PLC-beta3 inh 12 | PLCg1 ctr inactive | PLCbeta3 conf inactive
Cc1ccc(C(=O)NC2CCCC2)s1	PLC-gamma1 inh 10 | PLCg1 ctr inactive | PLCbeta3 conf inactive
CCOc1ccc(N(CC(=O)NC2CCCC2)C(=O)CCCC(=O)Nc2ccccn2)cc1	PLC-beta3 inh 15 | PLCg1 ctr inactive | PLCbeta3 conf inactive
O=C(CCc1nc(-c2ccccc2F)no1)NCCN1CCOCC1	PLC-beta3 inh 14 | PLCg1 ctr inactive | PLCbeta3 conf inactive
CSc1ccc(-c2nnn(Cc3ccc(Br)cc3)n2)cc1	none
CC(C)NC(=O)c1ccc(-c2ccccc2C(F)(F)F)o1	none
O=S(=O)(Nc1cccc(-c2cn3ccsc3n2)c1)c1ccc(F)cc1	none
COC(=O)[C@]12C[C@H](CC(=O)NCc3ccc(C)o3)C(=O)N(CCc3ccc(OC)c(OC)c3)C1=C[C@H](C1CCCC1)O[C@@H]2C	none
O=S(=O)(CC1NCc2cc(F)ccc21)NCc1ccccc1 (stereo not drawn)	none
COc1ccc(CCNC(=O)CN2C(=O)COc3ccc(S(=O)(=O)N4CCOCC4)cc32)cc1OC	PLC-gamma1 inh 11 | PLCg1 ctr inactive | PLCbeta3 conf inactive
CC(C)c1ccc(N2C(=NC(=O)C3CCCO3)SC3CS(=O)(=O)CC32)cc1 (stereo not drawn)	none
COC(=O)[C@H](CC(C)C)NC(=O)Nc1ccc2c(c1)OCCO2	PLC-gamma1 inh 12 | PLCg1 ctr inactive | PLCbeta3 conf inactive
COC(=O)[C@]12C[C@H](CC(=O)NCc3cccc(C(F)(F)F)c3)C(=O)N(Cc3cccc4ccccc34)C1=C[C@H](COCc1ccccc1)O[C@@H]2C	none
